# An excerpt weighted towards active compounds, which were near 2.1% of everything screened.
# GRP78 ERSR act: induces the endoplasmic reticulum stress response in human glioma cells. U87-MG GRP78 promoter luciferase reporter, 16 h. Potency, µM, inactives show at the top dose activation, actives largely listed as activators. actives 0.02% (n = 420,000). AID 602332; further: series mostly up to about 76 µM; % of control where 0% means no effect; nearly all actives have a fitted effect of over 35% in size
#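 Stably transfected U87-MG glioma cells carrying a GRP78-based luciferase sensor; 16 h compound incubation. Luminescence end-point read 10 min after Bright-Glo addition at room temperature.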
# Mito fusion act: blocks mitochondrial division or promotes mitochondrial fusion. Potency, µM (top dose mostly 46.1 µM), inactives show top-dose growth rescue (activation), actives largely listed as activators. actives 0.23% (n = 320,000). S. cerevisiae fusion-defective mutant growth rescue, CellTiterGlo 48 h; further: % of control where 0% means no effect; nearly all actives have a fitted effect of over 45% in size
#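 Temperature-sensitive fusion-defective S. cerevisiae (e.g. fzo1-1, mgm1-5) were grown with compound in YPEG medium (3% ethanol, 3% glycerol) for 48 hours at 37C. Growth rescue was measured as viability by CellTiterGlo luminescence after 10 minutes at ambient.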
# aSyn yeast inh: rescues yeast growth from alpha-synuclein toxicity | Yeast expressing alpha-synuclein, growth rescue, BacTiter-Glo, 24 h | Potency, µM (series often up to 46.1 µM), inactives show at the highest dose growth rescue (activation), usual class: activators | actives 0.14% (n = 370,000); further: % of control where 0% means no effect; nearly all actives have a fitted effect of over 65% in size
#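 Galactose-induced alpha-syn yeast (OD600=0.02, raffinose-pregrown) + pinned cpd, 24 hr, 30 deg C; growth by BacTiter-Glo luminescence. Growth restoration scores as activation.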
# TDP-43 yeast inh: inhibitors of TDP-43 toxicity in yeast. TDP-43 expressing yeast growth rescue, BacTiter-Glo, 24 h. Potency, µM (series often up to 46.1 µM), for inactives: top-dose growth rescue (activation), most hits filed as activators. actives 1.8% (n = 410,000); further: % of control where 0% means no effect; nearly all actives have a fitted effect of over 50% in size
#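 In this qHTS, compounds that restore growth of yeast expressing TDP-43 appear as activators. Cells (OD600=0.02, galactose medium, raffinose-pregrown) are incubated with compound 24 hr at 30 deg C and growth is quantified by BacTiter-Glo.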
# AT treatment: potential ataxia-telangiectasia treatments restoring KAP-1 phosphorylation. F2112 A-T fibroblasts, KAP-1 phosphorylation AlphaLISA; neocarzinostatin DNA damage 30 min before lysis. Potency, µM (titrated, usually from 57.5 µM), without a hit: at the top dose activation, actives largely listed as activators. actives 0.19% (n = 320,000); further: % of control where 0% means no effect; nearly all actives have a fitted effect of over 45% in size
#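 hTERT-immortalized A-T patient fibroblasts (F2112), 500 cells/well in OPTI-MEM, 1% FBS, got compounds for 60 min, then NCS for 30 min at 37C. Lysates were then assayed for phospho-KAP-1 by AlphaLISA (anti-pKAP1 donor, anti-KAP1 acceptor beads), 6 hr at 25C.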
# Abeta rescue: restores growth of yeast expressing A-beta42 peptide | yeast expressing A-beta42, growth rescue, OD600, 48 h; response scale: 0% DMSO, 100% iron-clioquinol control | Potency, µM (doses to about 46.1 µM), most hits filed as activators | actives 0.063% (n = 410,000) | AID 1347071; further: nearly all actives have a fitted effect of over 55% in size
#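 Yeast A-beta toxicity model in growth medium with pinned compounds, 48 h at 30 C; growth read as absorbance at 600 nm. Normalized to FeCl3/clioquinol equimolar mix (positive) and DMSO (negative).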
# * marks the source's active call; other numbers are inactive results; i = inactive; ? = inconclusive; . = no result given; [ ] = another dose, or the depositor's remark. The call rests on the fitted dose curve; in most records, active means well fitted curve in the direction sought with a large enough effect; inconclusive means small, poorly fitted or top-dose-only effect, or another doubt; inactive means no such curve, though single readings can be large; an effect the other way counts as inactive or inconclusive. Potency means the concentration at half of the fitted maximal effect.
SMILES,GRP78 ERSR act,Mito fusion act,aSyn yeast inh,TDP-43 yeast inh,AT treatment,Abeta rescue
c1ccc2c(c1)nc(N1CCCCC1)c1ccccc12,-4.1%,0.3%,4.4%,17.7%,14.1µM*,i
CC(C)CNC(=O)c1c(N)n(/N=C/c2cccnc2)c2nc3ccccc3nc12,.,-1.1%,.,.,-0.1%,.
COc1ccc(-c2nc3n(c(=O)c2C#N)CCCS3)cc1,10.0%,-10.9%,4.7%,15.8µM*,.,?
COc1cc(CN2CCC3(CCC(CNC(=O)c4ccco4)O3)CC2)cc(OC)c1 (configuration not stated),-7.7%,.,.,.,.,.
Cc1cc(C(=O)Nc2cccc(-c3nc(CNC(=O)c4cc5ccccc5[nH]4)c(C)o3)c2)c(C)o1,-6.0%,.,.,.,.,.
O=C(NC(CC1CCCCC1)C(=O)O)c1ccccc1 (configuration not stated),-3.3%,-1.0%,4.0%,-4.9%,25.1µM*,i
O=C(/C=C/Nc1ccccc1)c1ccccc1,-7.6%,6.8%,-10.5%,19.5%,.,i
COCC1=C(C(=O)OC(C)OC(=O)OC(C)C)N2C(=O)C(NC(=O)/C(=N/OC)c3csc(N)n3)[C@H]2SC1 (some centres not stated),-2.7%,.,.,.,.,.
O=C(NC(=S)NNC(=O)c1cnccn1)c1ccc(Cl)cc1,2.8%,6.6%,5.01µM*,3.16µM*,18.2%,i
C=CCn1c2ccccc2c(=O)c2cc(C#Cc3ccccn3)ccc21,2.2%,13.3%,-24.5%,20µM*,22.9%,i
CC1CCC2C(=O)N3C(CCC(C)C3c3ccc(-c4ccco4)cc3)C(=O)N2C1c1ccc(-c2ccco2)cc1 (configuration not stated),-5.3%,.,.,.,.,.
COc1cc(C2CC(=O)Nc3cc4c(cc32)OCCO4)cc(OC)c1O (configuration not stated),-4.9%,.,.,5.0%,.,i
CC(C)Cc1nc(N2CCN(C(=O)c3ccccc3)CC2)c(C#N)c2c1CCC2,-3.0%,6.2%,2.7%,25.1µM*,14.4%,i
CCOCc1cc(CN2CCN(c3cccc(C(F)(F)F)c3)CC2)c(O)c2ncccc12,-5.6%,.,.,25.1µM*,.,i
O=C(c1c[nH]c(C(=O)C(Cl)(Cl)Cl)c1)c1ccccc1F,-3.2%,2.1%,-2.8%,10µM*,-11.4%,i
c1ccc(-n2nnnc2-c2cccc3ccccc23)cc1,-3.2%,.,5.4%,14.1µM*,.,i
CC1(C)N=C(N)N=C(N)N1c1ccc(Cl)cc1,-5.5%,.,.,.,.,.
Cc1cccc(CS(=O)(=O)c2ncc(Cl)c(C(=O)Nc3c(C)cccc3C)n2)c1,-16.7%,-67.7%,2.4%,?,-2.8%,i
CCN(CC)c1ccc(/C=C(/C#N)c2nc3ccccc3[nH]2)c(OC(C)C)c1,-1.7%,22.0%,-25.1%,12.6µM*,-10.4%,i
Cc1cc(F)ccc1NC(=S)NC1CCCC1,-1.7%,-13.9%,-7.4%,14.4%,-3.9%,i
CCOC(=O)C1=CCN(S(=O)(=O)c2ccc(F)cc2)C1c1ccc(Br)cc1 (configuration not stated),-4.4%,.,23.8%,35.5µM*,.,i
O=C(OCc1cc(=O)n2ccsc2n1)c1ccc(OC(F)F)cc1,0.5%,-0.3%,7.0%,7.08µM*,2.6%,i
S=c1[nH]nc(C2CCCCC2)n1/N=C/c1ccc(Cl)cc1,-3.9%,-14.0%,0.2%,-7.1%,-0.9%,i
CCOc1ccc(C2=CC(c3cccc(Br)c3)n3c(nc4ccccc43)N2)cc1Cl (configuration not stated),2.2%,.,.,12.6µM*,.,i
O=C(c1csnn1)N1CCC2(CCCN(c3ccncc3)C2)CC1,-1.1%,.,.,.,.,.
SMILES,GRP78 ERSR act,Mito fusion act,aSyn yeast inh,TDP-43 yeast inh,AT treatment,Abeta rescue
Cc1nc(C)c(-c2csc(NCc3ccccc3)n2)s1,4.3%,?,-1.6%,20µM*,-0.4%,i
CC(=O)Nc1ccc(NC(=O)c2nc(SCc3ccccc3F)ncc2Cl)cc1,-4.3%,.,31.6µM*,.,.,.
COc1ccc(-c2nc3scc(CCNS(=O)(=O)c4c(C)cc(C)cc4C)n3n2)cc1OC,-3.2%,.,.,22.4µM*,.,i
COc1ccc(S(=O)(=O)NC(=O)C2(C)CCN2C(=O)C(C)(C)c2ccccc2)cc1 (configuration not stated),-3.7%,.,6.6%,14.1µM*,.,i
COc1ccc(OC)c(C(=O)COC(=O)c2cc(C)oc2C)c1,-5.1%,9.9%,7.9%,-7.3%,3.8%,i
Cn1cccc1-c1cc2n(n1)CCC(=O)N2CCCC(=O)NCc1cccc(Cl)c1,-3.0%,.,.,31.6%,.,i
CCOC(=O)c1noc2ncnc(Nc3cc(Cl)c(OC)cc3OC)c12,-1.2%,.,.,20.1%,.,i
CCCC(O)(c1ccc(CC)cc1)C(CN1CCOCC1)c1ccccc1 (configuration not stated),-1.3%,4.9%,6.8%,8.4%,31.6µM*,i
Cc1ccc(C(=O)NC(=S)NNC(=O)COc2ccc([N+](=O)[O-])cc2)cc1,-3.0%,-6.9%,11.5%,20µM*,5.7%,?
O=c1cc(COc2ccc(Cl)c(Cl)c2)nc2sccn12,4.0%,3.1%,-1.8%,7.9%,-1.6%,i
COc1ccc(C(=O)O/N=C(/c2ccccc2)c2ccncc2)cc1OC,0.7%,2.0%,0.6%,?,-1.9%,i
COc1cc(C)ccc1S(=O)(=O)NC(=O)C1(C)CCN1C(=O)C1(c2ccc(Cl)cc2)CCC1 (configuration not stated),-1.2%,.,-1.2%,28.2µM*,.,i
CCC(=O)c1ccc(OCc2ccc(C(=O)OC)cc2)c(OC)c1,-0.9%,0.6%,-12.3%,19.6%,1.0%,i
CC(=O)N1c2ccc(S(=O)(=O)NCCC(=O)Nc3ccc(Br)c(C)c3)cc2CC1C (configuration not stated),-3.3%,.,.,8.1%,.,i
Cc1cccc(C)c1NC(=O)c1nc(S(=O)(=O)Cc2ccccc2)ncc1Cl,-18.7%,-69.3%,18.7%,10µM*,-8.9%,i
COc1ccc(N2C(=O)CC(N3CCCCC3)C2=O)cc1 (configuration not stated),-6.3%,-20.6%,29.6%,?,5.6%,i
OCCN1CCN(Cc2ccc3c(c2)CN(Cc2cccc4ncccc24)CCO3)CC1,-0.9%,.,.,.,.,.
COCc1cccc(-c2csc(C(C)(O)c3cccc(F)c3)n2)c1 (configuration not stated),-1.0%,.,-5.6%,35.5µM*,.,i
